Assay [1] is described as follows: NCI Yeast Anticancer Drug Screen. Data for the rad50 strain (AID 155).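 Note: 0% = growth of vehicle-only cultures of the same strain.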 The conditions noted are these: S. cerevisiae rad50 strain growth inhibition, hits give high values. The gist of the method: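 Vehicle-treated cultures provide the reference for the growth inhibition reported for compound-exposed, repair-deficient yeast.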
Assay [2] in a line: NCI Yeast Anticancer Drug Screen. Data for the mec2-1 strain (AID 157). The note with it: S. cerevisiae mec2-1 strain, hits give high values. The procedure, abridged:
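Growth inhibition is read against vehicle-treated controls after compound exposure of the mec2-1 yeast strain, which is defective in DNA damage repair or cell cycle control.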

Assay [3] can be described thus: NCI Yeast Anticancer Drug Screen. Data for the sgs1 mgt1 strain (AID 161).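 Note: 0% = growth of cultures given vehicle only.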 The note with it: S. cerevisiae sgs1 mgt1 strain, hits give high values. The procedure, abridged:
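Compounds are added to genetically altered yeast, and growth is compared with cultures given vehicle alone to give percent inhibition.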

A short description of assay [4]: NCI Yeast Anticancer Drug Screen. Data for the cln2 rad14 strain (AID 165).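 Note: 0% = growth equal to vehicle treated cultures.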 The note with it: S. cerevisiae cln2 rad14 strain, hits give high values. The gist of the method: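 Growth inhibition, relative to vehicle-treated controls, is the read-out. The test organism is a yeast strain with defined genetic alterations, cln2 rad14.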
Assay [5] can be described thus: NCI Yeast Anticancer Drug Screen. Data for the bub3 strain (AID 167). The conditions noted are these: S. cerevisiae bub3 mutant strain, hits give high values. The gist of the method:
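Mutant yeast screening strain plus compound; vehicle-treated cultures serve as the 0% inhibition reference.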

The nature of assay [6]: NCI Yeast Anticancer Drug Screen. Data for the mlh1 rad18 strain (AID 175). The conditions noted are these: S. cerevisiae mlh1 rad18 strain growth inhibition, hits give high values. The gist of the method:
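Cells of a genetically altered yeast strain, deficient in DNA damage repair, were treated with compound. Their growth was then compared with that of vehicle-treated cultures to give inhibition.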

Setting [7] is: at 5.0 µM (retest, dose inferred, filed as 0.5).
The mark [8] stands for this setting: at 50.0 µM (retest, dose inferred, filed as 5.0).

Growth inhibition data for nine compounds are collected here from PubChem BioAssay (NCI).

The structures appear in SMILES notation. Compounds without any hit were thinned out: in the full panel of roughly 79,000, 15% have a hit. Values without a mark were called inactive. Activity calls are given as the source filed them. Cut-off read from the data, not from the text of the source: active = growth inhibition above about 70%; inactive = the rest.

`CN(C=O)NC(=O)N(CCCl)N=O`: the growth inhibition in assay [1] (setting [7]) was 19%; in assay [1] (setting [8]) it was 21%; in assay [1] (at 50.0 µM), 55.2%; in assay [2] (setting [7]), 13%; in assay [2] (setting [8]), 1%; in assay [2] (at 50.0 µM), 62.5%. The growth inhibition is 22% in assay [3] (setting [7]); 21% in assay [3] (setting [8]); -13.2% in assay [3] (at 50.0 µM); 23% in assay [4] (setting [7]); 16% in assay [4] (setting [8]); 11.2% in assay [4] (at 50.0 µM). The growth inhibition in assay [5] (setting [7]) was 12%; in assay [5] (setting [8]), 4%; in assay [5] (at 50.0 µM), -9.1%; in assay [6] (setting [7]), 16%; in assay [6] (setting [8]), 23%; in assay [6] (at 50.0 µM), -11.4%.
On to `CCOc1c(Br)cc(N=Cc2ccc(N(CCCl)CCCl)c(OC)c2)cc1Br`, for which the growth inhibition in assay [1] (setting [7]) was 6%; in assay [1] (setting [8]), 80% (active); in assay [1] (at 50.0 µM) it was 85.2% (active); in assay [2] (setting [7]), -5%; in assay [2] (setting [8]), 79% (active); in assay [2] (at 50.0 µM) it was 45.8%. Moreover, the growth inhibition was -86% in assay [3] (setting [7]); 69% in assay [3] (setting [8]); 76.2% (active) in assay [3] (at 50.0 µM); -3% in assay [4] (setting [7]); 49% in assay [4] (setting [8]); 44.4% in assay [4] (at 50.0 µM). Further, the growth inhibition in assay [5] (setting [7]) was -11%; in assay [5] (setting [8]) it was -16%; in assay [5] (at 50.0 µM) it was -15.8%; in assay [6] (setting [7]), 73% (active); in assay [6] (setting [8]), 95% (active); in assay [6] (at 50.0 µM), 86.8% (active).
In the case of `O=C1C=CC(=O)C(Cl)=C1`, the growth inhibition in assay [1] (setting [7]) is 10%; in assay [1] (setting [8]), 96% (active); in assay [1] (at 50.0 µM), 92.2% (active); in assay [2] (setting [7]) it was 3%; in assay [2] (setting [8]), 73% (active); in assay [2] (at 50.0 µM) it was 96% (active). In addition, the growth inhibition in assay [3] (setting [7]) is 10%; in assay [3] (setting [8]), 98% (active); in assay [3] (at 50.0 µM) it was 96.2% (active); in assay [4] (setting [7]), 6%; in assay [4] (setting [8]), 56%; in assay [4] (at 50.0 µM) it was 91.4% (active). The growth inhibition in assay [5] (setting [7]) was 16%; in assay [5] (setting [8]), 97% (active); in assay [5] (at 50.0 µM), 95% (active); in assay [6] (setting [7]) it was 5%; in assay [6] (setting [8]), 98% (active); in assay [6] (at 50.0 µM), 95.5% (active).
For `N#CC(C#N)=Cc1c(O)ccc2ccccc12`, the growth inhibition is 15% in assay [1] (setting [7]); 76% (active) in assay [1] (setting [8]); 78.5% (active) in assay [1] (at 50.0 µM); -2% in assay [2] (setting [7]); 45% in assay [2] (setting [8]); 51.3% in assay [2] (at 50.0 µM). The growth inhibition in assay [3] (setting [7]) was 2%; in assay [3] (setting [8]), 32%; in assay [3] (at 50.0 µM), 66%; in assay [4] (setting [7]), 18%; in assay [4] (setting [8]), 48%; in assay [4] (at 50.0 µM) it was 61.2%. Further, the growth inhibition is 10% in assay [5] (setting [7]); 62% in assay [5] (setting [8]); 68% in assay [5] (at 50.0 µM); 19% in assay [6] (setting [7]); 81% (active) in assay [6] (setting [8]); 81.5% (active) in assay [6] (at 50.0 µM).
Regarding `CC(=O)O[C@H]1CCC2[C@@H]3CCC4Nc5oncc5C[C@]4(C)C3CC[C@@]21C` (some centres not stated), the growth inhibition was -6% in assay [1] (setting [7]); 81% (active) in assay [1] (setting [8]); 51% in assay [1] (at 50.0 µM); 4% in assay [2] (setting [7]); 75% (active) in assay [2] (setting [8]); 8.35% in assay [2] (at 50.0 µM). In addition, the growth inhibition in assay [3] (setting [7]) is -3%; in assay [3] (setting [8]) it was 53%; in assay [3] (at 50.0 µM), 16.6%; in assay [4] (setting [7]), -10%; in assay [4] (setting [8]), 73% (active); in assay [4] (at 50.0 µM), 70% (active). For the same compound, the growth inhibition is -17% in assay [5] (setting [7]); 68% in assay [5] (setting [8]); 17.9% in assay [5] (at 50.0 µM); 12% in assay [6] (setting [7]); 91% (active) in assay [6] (setting [8]); 84.5% (active) in assay [6] (at 50.0 µM).
For the compound `O=C(CBr)OCC(Br)CBr` (configuration not stated), the growth inhibition is 98% (active) in assay [1] (setting [7]); 39% in assay [1] (setting [8]); 99.2% (active) in assay [1] (at 50.0 µM); 99% (active) in assay [2] (setting [7]); 50% in assay [2] (setting [8]); 99% (active) in assay [2] (at 50.0 µM). For the same compound, the growth inhibition in assay [3] (setting [7]) was 99% (active); in assay [3] (setting [8]), 36%; in assay [3] (at 50.0 µM), 99.3% (active); in assay [4] (setting [7]), 97% (active); in assay [4] (setting [8]) it was -4%; in assay [4] (at 50.0 µM), 98.8% (active). The growth inhibition in assay [5] (setting [7]) was 99% (active); in assay [5] (setting [8]) it was 83% (active); in assay [5] (at 50.0 µM), 99.3% (active); in assay [6] (setting [7]) it was 99% (active); in assay [6] (setting [8]), 49%; in assay [6] (at 50.0 µM) it was 98.8% (active).
Turning to `CC(=O)O[C@@H]1[C@@H](O)[C@H]2O[C@@H]3C=C(C)C(=O)[C@@H](O)[C@]3(CO)[C@]1(C)[C@]21CO1`, the growth inhibition in assay [1] (setting [7]) was 14%; in assay [1] (setting [8]) it was 85% (active); in assay [1] (at 50.0 µM), 48.7%; in assay [2] (setting [7]), 22%; in assay [2] (setting [8]) it was 93% (active); in assay [2] (at 50.0 µM), 20.1%. Further, the growth inhibition in assay [3] (setting [7]) is 13%; in assay [3] (setting [8]), 90% (active); in assay [3] (at 50.0 µM) it was 62.4%; in assay [4] (setting [7]), 33%; in assay [4] (setting [8]), 92% (active); in assay [4] (at 50.0 µM), 23.5%. For the same compound, the growth inhibition is 8% in assay [5] (setting [7]); 90% (active) in assay [5] (setting [8]); 85% (active) in assay [5] (at 50.0 µM); 18% in assay [6] (setting [7]); 95% (active) in assay [6] (setting [8]); 83.3% (active) in assay [6] (at 50.0 µM).
As for `CCC[CH2][Sn]1([CH2]CCC)[O]C(=O)CN=Cc2ccccc2[O]1`, the growth inhibition in assay [1] (setting [7]) is 88% (active); in assay [1] (setting [8]), 88% (active); in assay [1] (at 50.0 µM), 88.5% (active); in assay [2] (setting [7]) it was 92% (active); in assay [2] (setting [8]), 92% (active); in assay [2] (at 50.0 µM) it was 92% (active). Moreover, the growth inhibition in assay [3] (setting [7]) was 85% (active); in assay [3] (setting [8]) it was 85% (active); in assay [3] (at 50.0 µM), 90% (active); in assay [4] (setting [7]), 91% (active); in assay [4] (setting [8]) it was 91% (active); in assay [4] (at 50.0 µM) it was 90.8% (active). Besides, the growth inhibition in assay [5] (setting [7]) is 90% (active); in assay [5] (setting [8]), 90% (active); in assay [5] (at 50.0 µM), 89.9% (active); in assay [6] (setting [7]) it was 90% (active); in assay [6] (setting [8]), 90% (active); in assay [6] (at 50.0 µM), 89.5% (active).
For `ClC1CCCCC1[Se](Cl)(Cl)C1CCCCC1Cl` (configuration not stated), the growth inhibition in assay [1] (setting [7]) is 34%; in assay [1] (setting [8]), 98% (active); in assay [1] (at 50.0 µM), 99% (active); in assay [2] (setting [7]), 45%; in assay [2] (setting [8]), 100% (active); in assay [2] (at 50.0 µM) it was 98.7% (active). Also, the growth inhibition is 12% in assay [3] (setting [7]); 99% (active) in assay [3] (setting [8]); 99.5% (active) in assay [3] (at 50.0 µM); -15% in assay [4] (setting [7]); 99% (active) in assay [4] (setting [8]); 97.9% (active) in assay [4] (at 50.0 µM). For the same compound, the growth inhibition in assay [5] (setting [7]) was 8%; in assay [5] (setting [8]), 99% (active); in assay [5] (at 50.0 µM), 95.6% (active); in assay [6] (setting [7]) it was 43%; in assay [6] (setting [8]) it was 99% (active); in assay [6] (at 50.0 µM), 98.8% (active).
